Results taken from PubChem BioAssay (NCATS).
Inconclusive results are not listed. A call without a number means that no potency is given here. Activity calls are given as the source filed them. Calls come from the whole dose curve; as a rule, active = well fitted curve in the direction sought with a large enough effect; inconclusive = small, poorly fitted or top-dose-only effect, or another doubt; inactive = no such curve, though single readings can be large; an effect the other way counts as inactive or inconclusive.

Experiments:
[1] = qHTS of pediatric cancer cell lines to identify multiple opportunities for drug repurposing: Primary screen for MG 63 (6-TG R) cells (AID 1347105); note: nearly all actives have a fitted effect of over 50% in size; note: potency is the fitted concentration of half-maximal effect
Procedure, shortened: (§1)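 CRCs from 8- or 11-point titrations (lowest final 0.59 nM NPC, 0.78 nM MIPE). Cell viability: CellTiter-Glo after 48 h incubation, 15 min room-temperature development, luminescence imaging.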

[2] = qHTS of pediatric cancer cell lines to identify multiple opportunities for drug repurposing: Primary screen for control Hh wild type fibroblast cells (AID 1347106);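 note: series mostly up to about 46 µM; a drop in luminescence marks cytotoxicity and a rise apparent proliferation; nearly all actives have a fitted effect of over 55% in size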
Procedure, shortened: (§2)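 Viability after 48 h compound treatment at 37C, 500-1,000 cells/well, read as ATP luminescence with CellTiter-Glo. Primary screens used 11-point (MIPE, 0.78 nM-46 µM) or 8-point (NPC, 0.59 nM-46 µM) final concentrations; follow-up screens used 11-point dilutions.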

[3] = qHTS of pediatric cancer cell lines to identify multiple opportunities for drug repurposing: Primary screen for Rh30 cells (AID 1347107); note: series mostly up to about 46 µM; nearly all actives have a fitted effect of over 75% in size
Procedure, shortened: as §2

[4] = qHTS of pediatric cancer cell lines to identify multiple opportunities for drug repurposing: Primary screen for Rh41 cells (AID 1347108);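 note: series mostly up to about 46 µM; luminescence drop marks cytotoxic hits; nearly all actives have a fitted effect of over 70% in size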
Procedure, shortened: as §1

SMILES | Potency [1] | Potency [2] | Potency [3] | Potency [4]
C=C1C[C@H]2[C@H]3CCC(=O)[C@@]3(C)CC[C@@H]2[C@@]2(C)C=CC(=O)C=C12 | inactive | inactive | inactive | –
CC1=C(C(=O)O)N2C(=O)[C@@H](N)[C@H]2SC1 | inactive | inactive | inactive | inactive
CSCC[C@@H](NC(=O)[C@@H](Cc1ccccc1)NC(=O)CNC(=O)CNC(=O)[C@@H](N)Cc1ccc(O)cc1)C(=O)O | inactive | inactive | inactive | inactive
CN[C@@H]1Cc2cccc3[nH]c(=O)n(c23)C1 | inactive | inactive | inactive | –
CCCC[N+]1(C)[C@H]2CC(OC(=O)[C@H](CO)c3ccccc3)C[C@H]1[C@H]1O[C@H]12 (stereo partly drawn) | inactive | inactive | inactive | inactive
C1CCC(NC2CCCCC2)CC1 | inactive | inactive | inactive | inactive
C=C[C@@H]1CN2CCC1C[C@H]2[C@H](O)c1ccnc2ccccc12 (stereo partly drawn) | inactive | inactive | – | –
O=C(Oc1ccc([N+](=O)[O-])cc1)N1CCC(C(O)(c2ccc3c(c2)OCO3)c2ccc3c(c2)OCO3)CC1 | inactive | inactive | inactive | inactive
C[C@]12CC[C@@H]3[C@@H](CCC4=CC(=O)CC[C@@H]43)[C@@H]1CC[C@@H]2OC(=O)CCc1ccccc1 | inactive | inactive | inactive | inactive
CCCCOC(=O)c1ccccc1C(=O)OCc1ccccc1 | inactive | inactive | inactive | inactive
O=S(=O)(O)C(F)(F)C(F)(F)C(F)(F)C(F)(F)C(F)(F)C(F)(F)C(F)(F)C(F)(F)F | inactive | inactive | inactive | inactive
C=C[C@@H]1CN2CCC1C[C@@H]2[C@@H](O)c1ccnc2ccccc12 (stereo partly drawn) | inactive | inactive | – | –
CC(O)=C(C#N)C(=O)Nc1cc(Br)ccc1Br | inactive | inactive | inactive | –
C=CCC1=C(C)C(OC(=O)C2C(C=C(C)C)C2(C)C)CC1=O (stereo not drawn) | inactive | inactive | – | –
O=[N+]([O-])c1ncc[nH]1 | inactive | inactive | inactive | inactive
C=CC(=O)NCNC(=O)C=C | inactive | inactive | inactive | inactive
COc1ccc2c(c1)[C@]13CCCCC1C(C2)N(C)CC3 (stereo partly drawn) | inactive | inactive | inactive | inactive
CC(C)(C)NC[C@H](O)c1ccc(O)cc1Cl | inactive | inactive | inactive | inactive

SMILES | Potency [1] | Potency [2] | Potency [3] | Potency [4]
O=C(NCC1CCOCC1)c1cnc(Nc2ccc(Cl)cc2Cl)nc1C(F)(F)F | 29.6 µM (active) | inactive | inactive | –
CC(=O)N(C)c1cccc(-c2ccnc3c(C(=O)c4cccs4)cnn23)c1 | inactive | inactive | inactive | inactive
O=C(Nc1ccccc1-c1ccc(Cl)cc1)c1cccnc1Cl | inactive | inactive | inactive | inactive
c1cc2ccc3cccc4ccc(c1)c2c34 | inactive | inactive | inactive | inactive
C[C@]12CCC(=O)C(O)=C1CC[C@@H]1[C@H]3CCC(=O)[C@@]3(C)CC[C@@H]12 | inactive | inactive | inactive | –
Oc1ccc2c3c1O[C@H]1[C@@H](O)C=C[C@H]4[C@@H](C2)NCC[C@@]341 | inactive | inactive | inactive | inactive
Cc1nc(-c2ccc(-c3ccc(C(=O)N4CCc5cc6c(cc54)C4(CCN(C)CC4)CO6)cc3)c(C)c2)no1 | inactive | inactive | inactive | inactive
O=[N+]([O-])c1c2ccccc2cc2ccccc12 | inactive | inactive | inactive | –
OCCCBr | inactive | inactive | inactive | inactive
CCOC(=O)Nc1ccc(NCc2ccc(F)cc2)cc1N | inactive | inactive | inactive | –
c1ccc2c(CN3CCNCC3)cccc2c1 | inactive | inactive | inactive | inactive
CC(=O)OCC1=C(C(=O)O)N2C(=O)[C@@H](N)[C@@H]2SC1 | inactive | inactive | inactive | inactive
CCCCCCCCCC(CC)c1ccc(S(=O)(=O)O)cc1 (stereo not drawn) | inactive | inactive | inactive | inactive
O=C(O)c1cc(Oc2ccc(C(F)(F)F)cc2Cl)ccc1[N+](=O)[O-] | inactive | inactive | inactive | inactive
Fc1cc(Br)ccc1CBr | inactive | inactive | inactive | inactive
CCCCCCCCCCCCCCCC[N+](C)(C)C | 21.1 µM (active) | – | – | –
Cc1cc(O)ccc1Cl | inactive | inactive | inactive | inactive
C#C[C@]1(O)C=C[C@@H]2[C@@H]3CCC4=CC(=O)CC[C@@H]4[C@H]3CC[C@@]21CC | inactive | inactive | inactive | inactive
